eIF4E 4G PPI: eIF4E–eIF4G protein interaction inhibitors, primary screen, biochemical, uHTS, TR-FRET, eIF4GI fragment. Eukaryotic translation initiation factor 4E (Mus musculus) + Eukaryotic translation …. TR-FRET eIF4E-eIF4GI(517-606) binding, 2 h. inhibition, % at 21.7 µM. 220,000 compounds, 0.37% hits. AID 782, 2007;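 active means inhibition above about 30%, limit read from the data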;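 further: 0% = full FRET control wells and 100% = background wells lacking eIF4GI fragment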
eIF4H FP inh: human eIF4H binding inhibitors, primary screen, translation initiation inhibitor project, biochemical, uHTS, fluorescence polarization; Eukaryotic translation initiation factor 4H (Homo sapiens), Q15056; AID 2012, 2009; eIF4H fluorescence polarization binding assay; inhibition, % at 35 µM; 290,000 compounds, 0.94% hits;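 further: calls also rest on retests at 20 µM and on dose response follow-up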
PABP1 MLLE inh: inhibitors of PABP1 MLLE–PAM2 peptide binding, primary screen, biochemical, fluorescence polarization, FITC-PAM2, GST-MLLE; Polyadenylate-binding protein 1 (Homo sapiens), P11940; inhibition, % at 20 µM; 360,000 compounds, 0.36% hits; in the data active means inhibition above about 35%, passing the limit was not always enough;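 further: plate controls were DMSO wells with GST-MLLE for no effect and wells lacking GST-MLLE protein for full effect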
PERK inh: block of dimerizer-induced PERK translation repression, primary screen, PERK inhibitor project, CHO PERK-DD cells, SEAP luminescence, HTS. Eukaryotic translation initiation factor 2-alpha kinase 3 (Homo sapiens), Q9NZJ5. CHO PERK-DD fusion, SEAP luminescence translation reporter. inhibition, % at 5.6 µM. 220,000 compounds, 0.17% hits;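 active means inhibition above the mean inhibition of all tested compounds plus 3 SD, set separately per screening campaign, cut at about 2.9% in these data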;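 further: PERK kinase domain activated by AP20187 dimerizer at 100 nM; 0% = DMSO with dimerizer and 100% = rapamycin at 8.4 µM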
PABP FP inh: PABP poly(A) RNA binding inhibitors, primary screen, biochemical, fluorescence polarization, uHTS; Polyadenylate-binding protein 1 (Homo sapiens), P11940; inhibition, % at 35 µM; 290,000 compounds, 1% hits;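 further: calls also rest on retests at 20 µM and on dose response follow-up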
An asterisk follows results filed as active; ? = inconclusive; . = no result shown; + = active, no number. Rows were chosen to be rich in hits. Some 1.6% of all compounds tested hit in one or more screens of this group. Unless noted, how the calls were made is not given here.

SMILES	eIF4E 4G PPI	eIF4H FP inh	PABP1 MLLE inh	PERK inh	PABP FP inh
COc1ccc(-c2coc3c(C)c4oc(=O)c(CCC(=O)O)c(C)c4cc23)cc1	.	-2	5	.	51
CCCN1C[C@H](CSC)C[C@@H]2c3cccc4[nH]cc(c34)C[C@H]21	-6	100*	20	-1	2.0*
CC(C)NC(=O)c1ccc(CN2CCC(Cc3ccccc3)CC2)cc1	.	8	3	.	1
CC(C)CN(C(=O)COC(=O)c1cc2c(s1)CCC2)C1CCS(=O)(=O)C1 (stereo unspecified)	14	86*	1	0	22*
O=C(COC(=O)/C=C/c1ccco1)NCc1ccco1	24	86*	0	1	-3
O=C(O)c1ccccc1Nc1ccnc(Cl)n1	74*	1	5	1	15
O=c1nc2s/c(=C\c3ccco3)c(=O)n2nc1Cc1ccc(F)cc1	7	84*	-15	0	58*
COc1ccccc1NC(=O)c1c(N=Cc2cccc([N+](=O)[O-])c2)cnn1C	46*	-3	-4	1	3
Cc1noc(C)c1-c1csc(N2CCC(C(N)=O)CC2)n1	.	.	40*	.	.
CCn1c(C)nc2cc(N)ccc21	6	12	5	1	16
COc1ccc(-n2nnnc2SCC(=O)NCc2ccco2)cc1OC	-6	5	-10	0	-6
O=C(OCc1nc2ccccc2s1)c1ccc([N+](=O)[O-])o1	.	-16	-6	.	-2
COc1ccc(CNC(=O)CCn2c(=O)c3cccn3c3ccc(F)cc32)cc1	.	-2	-1	.	7
Cc1oc(-c2ccc(Cl)cc2)cc1-c1nn2c(-c3ccoc3C)nnc2s1	4	85*	-18	1	59*
CC[n+]1ccc(/C=C2\Sc3ccccc3N2CCCS(=O)(=O)[O-])c2ccccc21	23	0	-143	0	55*
O=C(Nc1ccc(S(=O)(=O)O)cc1)c1ccc2c(c1)S(=O)(=O)c1ccccc1C2=O	.	.	-7	.	.
Nc1ccc(C(=O)OCC(=O)Nc2cc([N+](=O)[O-])ccc2F)cc1	-1	10	-11	1	8
O=[N+]([O-])c1ccccc1C1Nc2cccc3cccc(c23)N1	3	53	22	1	18
Cc1ccc(C)n1-c1ccc(N2CCOCC2)nc1	10	71*	28	1	66*
CC(C)(C)c1ccc(C(=O)CC(Sc2ccc(Cl)cc2)C(=O)O)cc1 (stereo unspecified)	-3	-12	46*	0	-12
Cc1c2cnn(-c3ccccc3)c(=O)c2c(C)n1CCCC(=O)NCCN1CCN(C)CC1	-2	-5	-22	3.7*	6
O=C(O)c1cccc(NC(=S)NC(=O)c2ccncc2)c1	-1	-5	44*	0	22
Cc1[nH]nc(SCC(=O)NCc2ccccc2)c1[N+](=O)[O-]	12	-1	2	1	-2
O=C(COc1ccccc1Cl)c1ccc[nH]1	33*	?	8	1	-5
N#C/C(=C(/O)c1ccc(-c2cccc([N+](=O)[O-])c2)o1)c1nc2ccccc2s1	25	69*	-20	1	+
SMILES	eIF4E 4G PPI	eIF4H FP inh	PABP1 MLLE inh	PERK inh	PABP FP inh
Cc1[nH]n(-c2ccccc2)c(=O)c1C(c1ccc(C(=O)O)cc1)c1c(C)[nH]n(-c2ccccc2)c1=O	6	-3	45*	1	4
COc1cc(NC(=O)Cc2cccs2)ccc1-n1cnnn1	-4	-3	2	0	4
CC(C)CC(=O)Nc1cccc(C(C)O)c1 (stereo unspecified)	0	+	.	0	55*
N#Cc1c2n(c3c(=O)n(CC(=O)c4ccc(Br)cc4)cnc13)CCCC2	-4	-4	-3	0	13
CCCCC1OC23CCCCC2C(C#N)(C(=N)O3)C1(C#N)C#N (stereo unspecified)	13	?	48*	0	?
Cc1ccc(SCC(=O)c2ccc(CC(=O)O)s2)cc1	3	74*	23	2	21
CCOC(=O)CCc1c(C)c2ccc3c(c2oc1=O)CN(CCCO)CO3	.	1	-5	.	-8

Source: PubChem (several laboratories)
